# Laboratory results as given in PubChem BioAssay (NCI).
# This is part of a sample that, as a whole, favours compounds with a hit. Of some 79,000 tested, about 15% had one in any assay. A number with no mark means an inactive call. The source made the active and inactive calls. Cut-off read from the data, not from the text of the source: active = growth inhibition above about 70%; inactive = the rest.
# Test: NCI Yeast Anticancer Drug Screen. Data for the mlh1 rad18 strain (AID 175)
# Settings: S. cerevisiae mlh1 rad18 strain growth inhibition; at 50.0 µM (retest, dose inferred, filed as 5.0); active compounds read high
# How it was run: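 Vehicle-treated cultures served as the reference for growth inhibition in a yeast strain carrying DNA damage repair alterations exposed to each compound.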
row,SMILES,growth inhibition
1,CC(CN(C)C)C(=O)/C=C/c1c(Cl)cccc1Cl (stereo not given),97% (active)
2,COc1ccc(C(=O)c2cc(Br)ccc2O)cc1,-2%
3,COc1cccc(OC)c1C(=O)/C=C/c1ccccc1,71% (active)
4,S=C(Nc1ccc(Cl)c(Cl)c1)SC1CCCCC1,96% (active)
5,Cc1sc(N=Nc2c(O)[nH]c3ccccc23)nc1-c1ccccc1,39%
6,O=C(NC(c1ccccc1)N1CCOCC1)c1ccccc1 (stereo not given),-1%
7,Cc1nc2ccc3c(ccc4nc(C)c(N=Nc5ccc(C(=N)N)cc5)c(O)c43)c2c(O)c1N=Nc1ccc(C(=N)N)cc1,77% (active)
8,CN(C)CCNC(=O)C(c1ccccc1)c1ccccc1,11%
9,CCOc1ccc(C(=O)CCN2CCOCC2)cc1,35%
10,O=S(Nc1ccccc1Br)c1ccccc1 (stereo not given),45%
11,CSC(=S)N/N=C(\C)c1ccc[nH]1,77% (active)
12,Cc1ccc(Cl)cc1NN,96% (active)
13,C[C@]12CC[C@H](O)C[C@@H]1CC[C@@H]1[C@@H]2CC[C@]2(C)[C@@H](c3cc(C(F)(F)F)n[nH]3)CC[C@@H]12,96% (active)
14,CCCOC(=O)C(S)C(S)C(=O)OCCC (stereo not given),75% (active)
15,CCC(C)(C)c1cc(Br)c(NS(=O)(=O)c2ccc(NC(C)=O)cc2)c(Br)c1,42%
16,Cn1c2c(c3nc(N)nc(N)c3c1=O)CCc1ccccc1-2,36%
17,Cc1ccc(C(O)CCN2CCOCC2)c(C)c1 (stereo not given),65%
18,COC(=O)CCCC(=O)NC1=C(Nc2ccccc2)C(=O)c2ccccc2C1=O,60%
19,Oc1cc(Br)cc2cccnc12,99% (active)
20,COC(=O)Cc1cn[nH]c1C(=O)OC,-94%

row,SMILES,growth inhibition
1,O=C1CCCCCCC2=C1C(Sc1ccccc1)CC2 (stereo not given),80% (active)
2,CC/C(=C1\C=CC(=O)S1)C(CC)c1ccc(OC(C)=O)cc1 (stereo not given),99% (active)
3,COc1ccc(C2=C(Cl)C(=O)N(c3ccc(C)cc3)C(=O)C2(Cl)Cl)cc1,33%
4,CN(C)C1C[C@@H](O[Si](C)(C)C(C)(C)C)C=C1S(=O)(=O)c1ccccc1 (stereo not given in full),100% (active)
5,NC(=O)C(=O)N/N=C/c1ccc([N+](=O)[O-])o1,65%
6,O=C(O)C1CCC(CC2CC3CCC2C3)CC1 (stereo not given),86% (active)
7,CCCCCCCCCCCCOCC[N+](CCO)(CCO)Cc1ccccc1,99% (active)
8,Cc1cc(C)cc([C@H](C)N=Cc2cc(Br)ccc2O)c1,96% (active)
9,C=CC1(c2ccc(OC)cc2)OCCCO1,97% (active)
10,CC(C)CCOC(=O)c1ccc(O)cc1.[Zn+2],35%
11,C/C=C/C=C\C1OC(O)([C@H](CC)C(=O)NC/C=C/C=C(\C)[C@H](OC)C(C)C2OC(\C=C/C=C/C=C(\C)C(=O)c3c(O)ccn(C)c3=O)[C@H](O)[C@@H]2O)C(O)C(O)C1(C)C (stereo not given in full),-62%
12,O=c1cccccc1[O-].O=c1cccccc1[O-].O=c1cccccc1[O-].[Dy+3],10%
13,CCCC(=O)Oc1ccc(-c2ccc(Br)cc2)cc1,94% (active)
14,Oc1c(Cl)c(Cl)c(O)c2c1CCCC2,99% (active)
15,Clc1nc(Cl)nc(N2CCCc3ccccc32)n1,82% (active)
16,CC[C@H]1CN2CCc3cc(OC)c(OC)cc3[C@@H]2C[C@@H]1C[C@H]1NCCc2cc(OC)c(OC)cc21,3%
17,S=C(NCCc1ccccc1)N/N=C/c1ccc(Cl)cc1,67%
18,O=C(O)Cc1ccc2c(c1O)C(=O)c1ccccc1C2=O,29%
19,CC1CCN(C(=S)NNC(C)c2cc3ccccc3cn2)CC1 (stereo not given),96% (active)
20,Cc1c[nH]c(C(=O)O)c1-c1ccc2c(-c3ccccc3)nc3ccccc3n12,95% (active)

# Same assay, conditions: S. cerevisiae mlh1 rad18 strain growth inhibition; at 50.0 µM; active compounds read high
row,SMILES,growth inhibition
1,CC(CN(C)C)C(=O)/C=C/c1c(Cl)cccc1Cl (stereo not given),96.5% (active)
2,COc1ccc(C(=O)c2cc(Br)ccc2O)cc1,90.1% (active)
3,COc1cccc(OC)c1C(=O)/C=C/c1ccccc1,79.1% (active)
4,S=C(Nc1ccc(Cl)c(Cl)c1)SC1CCCCC1,90% (active)
5,Cc1sc(N=Nc2c(O)[nH]c3ccccc23)nc1-c1ccccc1,-26.4%
6,O=C(NC(c1ccccc1)N1CCOCC1)c1ccccc1 (stereo not given),98.8% (active)
7,Cc1nc2ccc3c(ccc4nc(C)c(N=Nc5ccc(C(=N)N)cc5)c(O)c43)c2c(O)c1N=Nc1ccc(C(=N)N)cc1,90.7% (active)
8,CN(C)CCNC(=O)C(c1ccccc1)c1ccccc1,98.5% (active)
9,CCOc1ccc(C(=O)CCN2CCOCC2)cc1,55.3%
10,O=S(Nc1ccccc1Br)c1ccccc1 (stereo not given),44.8%
11,CSC(=S)N/N=C(\C)c1ccc[nH]1,85.7% (active)
12,Cc1ccc(Cl)cc1NN,47.6%
13,C[C@]12CC[C@H](O)C[C@@H]1CC[C@@H]1[C@@H]2CC[C@]2(C)[C@@H](c3cc(C(F)(F)F)n[nH]3)CC[C@@H]12,88.7% (active)
14,CCCOC(=O)C(S)C(S)C(=O)OCCC (stereo not given),48.2%
15,CCC(C)(C)c1cc(Br)c(NS(=O)(=O)c2ccc(NC(C)=O)cc2)c(Br)c1,20.5%
16,Cn1c2c(c3nc(N)nc(N)c3c1=O)CCc1ccccc1-2,44.4%
17,Cc1ccc(C(O)CCN2CCOCC2)c(C)c1 (stereo not given),69.2%
18,COC(=O)CCCC(=O)NC1=C(Nc2ccccc2)C(=O)c2ccccc2C1=O,16.3%
19,Oc1cc(Br)cc2cccnc12,83.8% (active)
20,COC(=O)Cc1cn[nH]c1C(=O)OC,9.75%

row,SMILES,growth inhibition
1,O=C1CCCCCCC2=C1C(Sc1ccccc1)CC2 (stereo not given),54.1%
2,CC/C(=C1\C=CC(=O)S1)C(CC)c1ccc(OC(C)=O)cc1 (stereo not given),99.3% (active)
3,COc1ccc(C2=C(Cl)C(=O)N(c3ccc(C)cc3)C(=O)C2(Cl)Cl)cc1,94% (active)
4,CN(C)C1C[C@@H](O[Si](C)(C)C(C)(C)C)C=C1S(=O)(=O)c1ccccc1 (stereo not given in full),58%
5,NC(=O)C(=O)N/N=C/c1ccc([N+](=O)[O-])o1,56.1%
6,O=C(O)C1CCC(CC2CC3CCC2C3)CC1 (stereo not given),53.8%
7,CCCCCCCCCCCCOCC[N+](CCO)(CCO)Cc1ccccc1,99.3% (active)
8,Cc1cc(C)cc([C@H](C)N=Cc2cc(Br)ccc2O)c1,97.5% (active)
9,C=CC1(c2ccc(OC)cc2)OCCCO1,89% (active)
10,CC(C)CCOC(=O)c1ccc(O)cc1.[Zn+2],84.2% (active)
11,C/C=C/C=C\C1OC(O)([C@H](CC)C(=O)NC/C=C/C=C(\C)[C@H](OC)C(C)C2OC(\C=C/C=C/C=C(\C)C(=O)c3c(O)ccn(C)c3=O)[C@H](O)[C@@H]2O)C(O)C(O)C1(C)C (stereo not given in full),17%
12,O=c1cccccc1[O-].O=c1cccccc1[O-].O=c1cccccc1[O-].[Dy+3],92% (active)
13,CCCC(=O)Oc1ccc(-c2ccc(Br)cc2)cc1,95.8% (active)
14,Oc1c(Cl)c(Cl)c(O)c2c1CCCC2,99.4% (active)
15,Clc1nc(Cl)nc(N2CCCc3ccccc32)n1,74.3% (active)
16,CC[C@H]1CN2CCc3cc(OC)c(OC)cc3[C@@H]2C[C@@H]1C[C@H]1NCCc2cc(OC)c(OC)cc21,8.25%
17,S=C(NCCc1ccccc1)N/N=C/c1ccc(Cl)cc1,80.9% (active)
18,O=C(O)Cc1ccc2c(c1O)C(=O)c1ccccc1C2=O,74.1% (active)
19,CC1CCN(C(=S)NNC(C)c2cc3ccccc3cn2)CC1 (stereo not given),86.8% (active)
20,Cc1c[nH]c(C(=O)O)c1-c1ccc2c(-c3ccccc3)nc3ccccc3n12,91.8% (active)
